# This is one part of the list. Records with an inconclusive call do not appear. The source made the active and inactive calls. The call rests on the fitted dose curve; in most records, active means well fitted curve in the direction sought with a large enough effect; inconclusive means small, poorly fitted or top-dose-only effect, or another doubt; inactive means no such curve, though single readings can be large or run the other way.
# Test: qHTS for Inhibitors of Glutaminase (GLS): Hit Confirmation using Cytotoxicity
# Conditions: HEK-293 viability, CellTiter-Glo luminescence, 24 h; series mostly up to 46.1 µM
# Excerpt: Glutaminase (GLS) catalyzes the hydrolysis of glutamine into glutamate and ammonia. It plays a critical role in glutaminolysis, which is an important energy source for proliferating cells. It was shown that c-Myc, an oncogenic transcription factor known to regulate microRNAs and to stimulate cell proliferation, increases glutamine metabolism by stimulating the expression of GLS via direct suppression of miR23a and miR23b. […] GLS is also thought to play a pathogenic role on HAD using a human HIV-1 infected macrophage system. […] GLS inhibition limits glutamate release and provides neuroprotection against HIV-1 infected macrophages. […] The overall goal of this project is to identify small molecule inhibitors of GLS through quantitative high throughput screening (qHTS) of the MLSMR. A validated potent and selective inhibitor can be used as a tool molecule to further study the pharmacology of its target as well as explore its potential therapeutic application in cancer and inflammatory neurological disorders, such as HIV1-associated dementia (HAD) and multiple sclerosis. This is a hit confirmation assay using a cytotoxic read-out to exclude cytotoxic compounds. Toxic compounds will be labeled as active and excluded in future experiment. NIH Chemical Genomics Center [NCGC] NIH Molecular Libraries Probe Centers Network [MLPCN] MLPCN Grant: DA032470 Assay Submitter (PI): Barbara S. Slusher, Johns Hopkins University
# HEK-293 cells are grown in a flask up to 80% confluence. Cells will be trypsinized, washed, and resuspended in MEM Eagle + 10% FBS + 1% pen-strep media at the concentration of 120 cells/microl. Five microl/well of cell solution will be dispensed into a 1536-well assay plates (Greiner, solid white medium-binding plates) with Auror Discovery BioRAPTR Flying Reagent Dispenser (FRD; Beckton-Dickenson). Cells will be pre-incubated at 37 °C, 5% CO2 for 4hrs. Compound and control solutions (23nl) will then be transferred to the assay plate using the Kalypsys 1536 pin-tool. […] Luminescence signal will be read with PerkinElmer ViewLux plate reader after 30 min room temperature incubation.
row,Structure (SMILES),outcome
1,CCN1C(=O)c2cccc3c(S(=O)(=O)Nc4ccccc4O)ccc1c23,inactive
2,COc1cc(OC)c(S(=O)(=O)Nc2ccccc2C(=O)O)cc1S(=O)(=O)Nc1ccccc1C(=O)O,inactive
3,O=C(O)c1cccc(S(=O)(=O)Nc2ccc(O)cc2Sc2nc3ccccc3s2)c1,inactive

# Reference: PubChem BioAssay AID624264 (National Center for Advancing Translational Sciences (NCATS), 2012)
